Results on 39 compounds are retold here after PubChem BioAssay (NCATS).

For part of these data: Measured potencies and affinities stand elsewhere. Activity calls are given as the source filed them. How the calls were made is not given here.

The conditions of one assay: Ebola virus entry assay, green channel fluorescence.
Regarding `Cc1c(N)cccc1C(F)(F)F`, the compound was classed as inactive.
Take `CCCCC1C(=O)N(c2ccccc2)N(c2ccccc2)C1=O`: the result was inactive.
The same measure, in the same setting: the same measure for `CC(C)(Cc1c[nH]c2ccccc12)NCC(O)COc1ccccc1C#N` (stereo not drawn): “inactive”; for `CN(C)CCN(Cc1ccccc1)c1ccccn1`: “inactive”.
On the same count and under the same terms, the same measure for `CO[C@]1(NC(=O)CSC(F)F)C(=O)N2C(C(=O)O)=C(CSc3nnnn3CCO)CO[C@H]21`: “inactive”.
Same read-out and setting: the same measure for `COc1ccc(CN(CCN(C)C)c2ccccn2)cc1`: “inactive”.
`O=c1[nH]sc2cc(Cl)ccc12`: the result was inactive.
Same read-out and setting: the same measure for `O=C(OCc1ccccc1)c1ccc(O)cc1`: “inactive”.
The same measure, in the same setting: the same measure for `CC(C)NCC(O)COc1ccc(COCCOC(C)C)cc1` (stereo not drawn): “inactive”.
Same read-out and setting: the same measure for `C=C[C@@]1(C)CC(=O)[C@]2(O)[C@@]3(C)[C@@H](O)CCC(C)(C)[C@@H]3[C@H](O)[C@H](OC(C)=O)[C@@]2(C)O1`: “inactive”.
For the compound `COCCc1ccc(OCC2CO2)cc1` (stereo not drawn), the call was inactive.
The same measure, in the same setting: the same measure for `CC(Cc1cccc(C(F)(F)F)c1)NCCOC(=O)c1ccccc1` (stereo not drawn): “inactive”; for `Oc1ccc(Cl)cc1Cc1cc(Cl)ccc1O`: “inactive”; for `CC(C)C[C@@H](N)C(=O)O`: “inactive”.
For `CCCCCCCCCCCCCCCCC(C(=O)O)C(O)(CC(=O)O)C(=O)O` (stereo not drawn), the call was inactive.
The same measure, in the same setting: the same measure for `O=C(/C=C/c1ccc(O)c(O)c1)O[C@@H]1C[C@@](OC(=O)/C=C/c2ccc(O)c(O)c2)(C(=O)O)C[C@@H](O)[C@@H]1O`: “inactive”.
Same read-out and setting: with `C[C@]12CC[C@@H]3c4ccc(O)cc4CC[C@H]3[C@@H]1CC[C@@H]2OC(=O)CCC1CCCC1` the entry was “inactive”.
The same measure, in the same setting: the same measure for `NC(=O)C(=O)N/N=C/c1ccc([N+](=O)[O-])o1`: “inactive”.
As for `COC(=O)[C@H]1[C@H]2C[C@@H]3c4[nH]c5cc(OC)ccc5c4CCN3C[C@H]2C[C@@H](OC(=O)/C=C/c2ccc(O)c(OC)c2)[C@@H]1OC`, the compound was classed as inactive.
The same measure, in the same setting: with `CCc1cc(Cl)c(OC)c(C(=O)NC[C@@H]2CCCN2CC)c1O` the entry was “inactive”; with `O=S1(=O)c2cccc3cccc(c23)N1CCCN1CCN(c2ccc(F)cc2)CC1`, “inactive”.
As for `CC(C)n1nc(-c2cc3cc(O)ccc3[nH]2)c2c(N)ncnc21`, the compound was called inactive.
As to `CC1=C(C(=O)O)N2C(=O)[C@@H](NC(=O)[C@H](N)C3=CCC=CC3)[C@H]2SC1`, the compound was called inactive.
The same measure, in the same setting: with `CO/N=C(/C(=O)N[C@@H]1C(=O)N2C(C(=O)O)=C(Cn3nnc(C)n3)CS[C@H]12)c1csc(N)n1` the entry was “inactive”; with `CC[C@H](NC(C)C)[C@H](O)c1ccc(O)c2[nH]c(=O)ccc12`, “inactive”; with `Cc1ccc(C(=O)Nc2ccc(S(=O)(=O)O)c3cc(S(=O)(=O)O)cc(S(=O)(=O)O)c23)cc1NC(=O)c1cccc(NC(=O)Nc2cccc(C(=O)Nc3cc(C(=O)Nc4ccc(S(=O)(=O)O)c5cc(S(=O)(=O)O)cc(S(=O)(=O)O)c45)ccc3C)c2)c1`, “inactive”.
Still for that read-out and setting: with `CCCOc1ccc(C(=O)OCCN(CC)CC)cc1N` the entry was “inactive”; with `NC(N)=NN=C(/C=C/c1ccc([N+](=O)[O-])o1)/C=C/c1ccc([N+](=O)[O-])o1`, “inactive”; with `Cc1ccc(=O)n(-c2ccccc2)c1`, “inactive”.
Still for that read-out and setting: with `C[C@H](N)C(=O)N[C@@H](C)C(=O)NC1[C@H]2CN(c3nc4c(cc3F)c(=O)c(C(=O)O)cn4-c3ccc(F)cc3F)C[C@@H]12` (stereo partly drawn) the entry was “inactive”.
As to `Cc1cccc(Nc2cc(Cl)nc(SCC(=O)O)n2)c1C`, the compound was classed as inactive.
For `c1ccc(CC2=NCCN2)cc1`, the outcome was inactive.
On the same count and under the same terms, with `Oc1ccc(Cl)cc1Sc1cc(Cl)ccc1O` the entry was “inactive”; with `CCOC(=O)N1CCC(n2c(=O)[nH]c3cc(Cl)ccc32)CC1`, “inactive”; with `Cc1cc2c(OCC(CNC(C)(C)C)OC(=O)c3ccccc3)cccc2[nH]1` (stereo not drawn), “inactive”.
Still for that read-out and setting: with `COc1ccc2nc(NC(=O)Nc3ccccc3)sc2c1` the entry was “inactive”; with `C#C[C@]1(O)CC[C@H]2[C@@H]3CCc4cc(O)ccc4[C@H]3CC[C@@]21C`, “inactive”.
Still for that read-out and setting: with `CC1(C)O[C@@H]2C[C@H]3[C@@H]4CCC5=CC(=O)CC[C@]5(C)[C@@]4(F)[C@@H](O)C[C@]3(C)[C@]2(C(=O)CCl)O1` the entry was “inactive”.
With `C=C1C[C@H]2[C@@H]3C=C(C)C4=CC(=O)CC[C@]4(C)[C@H]3CC[C@]2(C)[C@@]1(OC(C)=O)C(C)=O`, the compound was classed as inactive.

For a further assay the following is noted: Ebola virus entry assay, reporter ratio channel; Channel type: primary.
Consider `Cc1c(N)cccc1C(F)(F)F`, for which the outcome was inactive.
On the same count and under the same terms, the same measure for `CCCCC1C(=O)N(c2ccccc2)N(c2ccccc2)C1=O`: “inactive”.
With `CC(C)(Cc1c[nH]c2ccccc12)NCC(O)COc1ccccc1C#N` (stereo not drawn), the concentration at half-maximal activity (AC50) is 25.1 µM (active).
As for `CN(C)CCN(Cc1ccccc1)c1ccccn1`, the AC50 was 20 µM (active).
Turning to `CO[C@]1(NC(=O)CSC(F)F)C(=O)N2C(C(=O)O)=C(CSc3nnnn3CCO)CO[C@H]21`, the outcome was inactive.
Consider `COc1ccc(CN(CCN(C)C)c2ccccn2)cc1`, for which the AC50 is 15.8 µM (active).
With `O=c1[nH]sc2cc(Cl)ccc12`, the AC50 is 39.8 µM (active).
For the compound `O=C(OCc1ccccc1)c1ccc(O)cc1`, the outcome was inactive.
With `CC(C)NCC(O)COc1ccc(COCCOC(C)C)cc1` (stereo not drawn), the AC50 is 12.6 µM (active).
`C=C[C@@]1(C)CC(=O)[C@]2(O)[C@@]3(C)[C@@H](O)CCC(C)(C)[C@@H]3[C@H](O)[C@H](OC(C)=O)[C@@]2(C)O1`: the outcome was inactive.
On the same count and under the same terms, the same measure for `COCCc1ccc(OCC2CO2)cc1` (stereo not drawn): “inactive”.
Turning to `CC(Cc1cccc(C(F)(F)F)c1)NCCOC(=O)c1ccccc1` (stereo not drawn), the half-maximal activity concentration (AC50) was 28.2 µM (active).
As to `Oc1ccc(Cl)cc1Cc1cc(Cl)ccc1O`, the AC50 was 11.2 µM (active).
For `CC(C)C[C@@H](N)C(=O)O`, the outcome was inactive.
`CCCCCCCCCCCCCCCCC(C(=O)O)C(O)(CC(=O)O)C(=O)O` (stereo not drawn): the outcome was inactive.
With `O=C(/C=C/c1ccc(O)c(O)c1)O[C@@H]1C[C@@](OC(=O)/C=C/c2ccc(O)c(O)c2)(C(=O)O)C[C@@H](O)[C@@H]1O`, the half-maximal activity concentration (AC50) was 20 µM (active).
For `C[C@]12CC[C@@H]3c4ccc(O)cc4CC[C@H]3[C@@H]1CC[C@@H]2OC(=O)CCC1CCCC1`, the result was inactive.
In the case of `NC(=O)C(=O)N/N=C/c1ccc([N+](=O)[O-])o1`, the outcome was inactive.
Regarding `COC(=O)[C@H]1[C@H]2C[C@@H]3c4[nH]c5cc(OC)ccc5c4CCN3C[C@H]2C[C@@H](OC(=O)/C=C/c2ccc(O)c(OC)c2)[C@@H]1OC`, the AC50 was 3.16 µM (active).
Same read-out and setting: the same measure for `CCc1cc(Cl)c(OC)c(C(=O)NC[C@@H]2CCCN2CC)c1O`: 20 µM (active).
Still for that read-out and setting: the same measure for `O=S1(=O)c2cccc3cccc(c23)N1CCCN1CCN(c2ccc(F)cc2)CC1`: 25.1 µM (active); for `CC(C)n1nc(-c2cc3cc(O)ccc3[nH]2)c2c(N)ncnc21`: 2.24 µM (active).
For the compound `CC1=C(C(=O)O)N2C(=O)[C@@H](NC(=O)[C@H](N)C3=CCC=CC3)[C@H]2SC1`, the outcome was inactive.
As to `CO/N=C(/C(=O)N[C@@H]1C(=O)N2C(C(=O)O)=C(Cn3nnc(C)n3)CS[C@H]12)c1csc(N)n1`, the result was inactive.
On the same count and under the same terms, the same measure for `CC[C@H](NC(C)C)[C@H](O)c1ccc(O)c2[nH]c(=O)ccc12`: “inactive”.
On to `Cc1ccc(C(=O)Nc2ccc(S(=O)(=O)O)c3cc(S(=O)(=O)O)cc(S(=O)(=O)O)c23)cc1NC(=O)c1cccc(NC(=O)Nc2cccc(C(=O)Nc3cc(C(=O)Nc4ccc(S(=O)(=O)O)c5cc(S(=O)(=O)O)cc(S(=O)(=O)O)c45)ccc3C)c2)c1`, for which the half-maximal activity concentration (AC50) is 20 µM (active).
On the same count and under the same terms, with `CCCOc1ccc(C(=O)OCCN(CC)CC)cc1N` the figure was 22.4 µM (active).
For the compound `NC(N)=NN=C(/C=C/c1ccc([N+](=O)[O-])o1)/C=C/c1ccc([N+](=O)[O-])o1`, the half-maximal activity concentration (AC50) was 3.16 µM (active).
For the compound `Cc1ccc(=O)n(-c2ccccc2)c1`, the outcome was inactive.
Take `C[C@H](N)C(=O)N[C@@H](C)C(=O)NC1[C@H]2CN(c3nc4c(cc3F)c(=O)c(C(=O)O)cn4-c3ccc(F)cc3F)C[C@@H]12` (stereo partly drawn): the outcome was inactive.
On the same count and under the same terms, the same measure for `Cc1cccc(Nc2cc(Cl)nc(SCC(=O)O)n2)c1C`: “inactive”.
The same measure, in the same setting: with `c1ccc(CC2=NCCN2)cc1` the entry was “inactive”.
For `Oc1ccc(Cl)cc1Sc1cc(Cl)ccc1O`, the AC50 is 15.8 µM (active).
As for `CCOC(=O)N1CCC(n2c(=O)[nH]c3cc(Cl)ccc32)CC1`, the outcome was inactive.
Regarding `Cc1cc2c(OCC(CNC(C)(C)C)OC(=O)c3ccccc3)cccc2[nH]1` (stereo not drawn), the AC50 is 28.2 µM (active).
The same measure, in the same setting: with `COc1ccc2nc(NC(=O)Nc3ccccc3)sc2c1` the figure was 15.8 µM (active).
Same read-out and setting: the same measure for `C#C[C@]1(O)CC[C@H]2[C@@H]3CCc4cc(O)ccc4[C@H]3CC[C@@]21C`: 11.2 µM (active).
For `CC1(C)O[C@@H]2C[C@H]3[C@@H]4CCC5=CC(=O)CC[C@]5(C)[C@@]4(F)[C@@H](O)C[C@]3(C)[C@]2(C(=O)CCl)O1`, the AC50 was 10 µM (active).
Turning to `C=C1C[C@H]2[C@@H]3C=C(C)C4=CC(=O)CC[C@]4(C)[C@H]3CC[C@]2(C)[C@@]1(OC(C)=O)C(C)=O`, the outcome was inactive.
